Measured values published in the supplement of paper PMC12067093, “Discovery and optimisation of a covalent ligand for TRIM25 and its application to targeted protein ubiquitination” (Chemical Science, 2025).
The full data set covers some 21,000 targets. This sample favours those with the largest changes.

Compound: Cc1cc(ccc1-c1ccccc1)C(=O)N1CCCN(CC1)C(=O)CCl [compound 10]
Experiment: probe-labelled cysteine peptide fold change vs DMSO (competition) (log2 fold change); higher = less target engagement (more negative = stronger competition)
Conditions: 10 µM; THP-1; incubation time: 4 h
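Further: competitive profiling in live THP-1 cells: cysteine peptides tagged with an iodoacetamide desthiobiotin (IA-DTB) probe, intensity after compound treatment relative to DMSO-treated cells.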

Sequence of UniProt Q96PU4 (Q96PU4 whole entry, looked up): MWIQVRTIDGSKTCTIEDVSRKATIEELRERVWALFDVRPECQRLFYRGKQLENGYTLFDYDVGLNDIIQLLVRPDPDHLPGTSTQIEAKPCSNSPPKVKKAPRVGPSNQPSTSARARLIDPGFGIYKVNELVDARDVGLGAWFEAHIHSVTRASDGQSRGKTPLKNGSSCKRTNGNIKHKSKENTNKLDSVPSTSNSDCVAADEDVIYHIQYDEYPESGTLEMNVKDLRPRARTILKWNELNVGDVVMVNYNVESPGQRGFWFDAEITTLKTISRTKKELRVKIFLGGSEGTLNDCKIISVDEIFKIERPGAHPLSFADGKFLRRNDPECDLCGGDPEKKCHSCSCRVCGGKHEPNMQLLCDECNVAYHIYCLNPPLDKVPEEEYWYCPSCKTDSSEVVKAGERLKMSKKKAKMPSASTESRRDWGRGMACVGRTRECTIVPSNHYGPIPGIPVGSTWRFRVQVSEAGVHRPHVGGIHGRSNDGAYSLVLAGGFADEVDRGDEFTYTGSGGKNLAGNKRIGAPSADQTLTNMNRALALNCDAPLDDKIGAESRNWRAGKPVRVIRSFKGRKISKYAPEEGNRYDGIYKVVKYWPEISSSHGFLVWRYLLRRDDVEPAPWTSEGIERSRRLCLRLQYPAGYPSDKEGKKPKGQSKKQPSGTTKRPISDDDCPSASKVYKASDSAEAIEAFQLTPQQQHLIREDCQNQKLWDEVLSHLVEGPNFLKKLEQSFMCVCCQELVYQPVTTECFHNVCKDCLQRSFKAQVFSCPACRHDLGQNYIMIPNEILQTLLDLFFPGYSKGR
Sequence of UniProt O14530 (O14530 whole entry): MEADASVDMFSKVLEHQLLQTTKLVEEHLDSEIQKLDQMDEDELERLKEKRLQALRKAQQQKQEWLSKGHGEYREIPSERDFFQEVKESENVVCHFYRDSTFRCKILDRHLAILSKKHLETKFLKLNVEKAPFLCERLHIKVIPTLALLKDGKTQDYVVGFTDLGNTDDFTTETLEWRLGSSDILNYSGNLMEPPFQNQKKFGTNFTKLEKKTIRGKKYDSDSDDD
Sequence of UniProt Q9UPT9 (Q9UPT9 whole entry): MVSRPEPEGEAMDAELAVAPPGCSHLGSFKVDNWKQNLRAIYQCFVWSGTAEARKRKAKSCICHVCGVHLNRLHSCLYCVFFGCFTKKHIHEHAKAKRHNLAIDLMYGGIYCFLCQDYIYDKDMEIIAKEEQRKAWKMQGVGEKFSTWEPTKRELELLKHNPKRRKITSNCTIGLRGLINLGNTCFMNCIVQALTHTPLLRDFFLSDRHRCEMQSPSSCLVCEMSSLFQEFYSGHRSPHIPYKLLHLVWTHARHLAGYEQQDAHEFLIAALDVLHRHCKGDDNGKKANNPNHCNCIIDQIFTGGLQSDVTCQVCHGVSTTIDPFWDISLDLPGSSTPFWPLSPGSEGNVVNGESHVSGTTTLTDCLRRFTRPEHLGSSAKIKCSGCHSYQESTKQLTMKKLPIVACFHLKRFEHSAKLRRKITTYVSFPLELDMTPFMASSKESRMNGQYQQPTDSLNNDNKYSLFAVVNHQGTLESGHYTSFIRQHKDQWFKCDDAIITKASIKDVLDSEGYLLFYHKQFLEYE
Sequence of UniProt Q9UPN9 (Q9UPN9 whole entry, looked up): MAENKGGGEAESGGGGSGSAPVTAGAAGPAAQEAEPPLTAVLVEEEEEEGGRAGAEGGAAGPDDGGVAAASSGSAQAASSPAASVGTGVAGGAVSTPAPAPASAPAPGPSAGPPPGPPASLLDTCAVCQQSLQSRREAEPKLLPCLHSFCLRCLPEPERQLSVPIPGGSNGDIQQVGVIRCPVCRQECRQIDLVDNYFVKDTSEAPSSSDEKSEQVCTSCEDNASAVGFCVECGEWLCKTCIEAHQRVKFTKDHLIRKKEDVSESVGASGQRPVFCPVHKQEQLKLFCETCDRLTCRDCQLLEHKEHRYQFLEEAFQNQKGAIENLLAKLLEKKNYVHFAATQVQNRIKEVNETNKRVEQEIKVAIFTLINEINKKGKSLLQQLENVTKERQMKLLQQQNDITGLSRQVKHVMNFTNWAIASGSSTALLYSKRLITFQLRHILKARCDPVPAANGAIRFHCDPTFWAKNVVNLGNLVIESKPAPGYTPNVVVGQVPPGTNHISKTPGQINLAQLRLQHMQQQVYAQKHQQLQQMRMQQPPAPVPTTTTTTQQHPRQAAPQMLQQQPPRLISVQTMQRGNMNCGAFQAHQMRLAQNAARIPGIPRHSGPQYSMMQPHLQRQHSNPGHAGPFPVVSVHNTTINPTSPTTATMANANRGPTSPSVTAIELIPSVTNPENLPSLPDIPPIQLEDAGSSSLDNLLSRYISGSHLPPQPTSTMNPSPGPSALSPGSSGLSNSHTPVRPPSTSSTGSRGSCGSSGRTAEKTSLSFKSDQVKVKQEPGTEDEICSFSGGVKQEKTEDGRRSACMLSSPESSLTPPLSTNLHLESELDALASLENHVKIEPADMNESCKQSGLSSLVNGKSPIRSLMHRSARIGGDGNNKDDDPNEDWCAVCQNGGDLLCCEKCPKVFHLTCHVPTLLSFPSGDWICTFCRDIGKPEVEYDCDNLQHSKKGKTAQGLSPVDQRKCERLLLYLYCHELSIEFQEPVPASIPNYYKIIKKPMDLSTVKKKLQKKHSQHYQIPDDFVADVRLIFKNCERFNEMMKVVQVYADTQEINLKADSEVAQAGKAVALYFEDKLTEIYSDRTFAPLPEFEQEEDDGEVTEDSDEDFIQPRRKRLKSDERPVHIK
Sequence of UniProt Q8IWV8 (Q8IWV8 whole entry, looked up): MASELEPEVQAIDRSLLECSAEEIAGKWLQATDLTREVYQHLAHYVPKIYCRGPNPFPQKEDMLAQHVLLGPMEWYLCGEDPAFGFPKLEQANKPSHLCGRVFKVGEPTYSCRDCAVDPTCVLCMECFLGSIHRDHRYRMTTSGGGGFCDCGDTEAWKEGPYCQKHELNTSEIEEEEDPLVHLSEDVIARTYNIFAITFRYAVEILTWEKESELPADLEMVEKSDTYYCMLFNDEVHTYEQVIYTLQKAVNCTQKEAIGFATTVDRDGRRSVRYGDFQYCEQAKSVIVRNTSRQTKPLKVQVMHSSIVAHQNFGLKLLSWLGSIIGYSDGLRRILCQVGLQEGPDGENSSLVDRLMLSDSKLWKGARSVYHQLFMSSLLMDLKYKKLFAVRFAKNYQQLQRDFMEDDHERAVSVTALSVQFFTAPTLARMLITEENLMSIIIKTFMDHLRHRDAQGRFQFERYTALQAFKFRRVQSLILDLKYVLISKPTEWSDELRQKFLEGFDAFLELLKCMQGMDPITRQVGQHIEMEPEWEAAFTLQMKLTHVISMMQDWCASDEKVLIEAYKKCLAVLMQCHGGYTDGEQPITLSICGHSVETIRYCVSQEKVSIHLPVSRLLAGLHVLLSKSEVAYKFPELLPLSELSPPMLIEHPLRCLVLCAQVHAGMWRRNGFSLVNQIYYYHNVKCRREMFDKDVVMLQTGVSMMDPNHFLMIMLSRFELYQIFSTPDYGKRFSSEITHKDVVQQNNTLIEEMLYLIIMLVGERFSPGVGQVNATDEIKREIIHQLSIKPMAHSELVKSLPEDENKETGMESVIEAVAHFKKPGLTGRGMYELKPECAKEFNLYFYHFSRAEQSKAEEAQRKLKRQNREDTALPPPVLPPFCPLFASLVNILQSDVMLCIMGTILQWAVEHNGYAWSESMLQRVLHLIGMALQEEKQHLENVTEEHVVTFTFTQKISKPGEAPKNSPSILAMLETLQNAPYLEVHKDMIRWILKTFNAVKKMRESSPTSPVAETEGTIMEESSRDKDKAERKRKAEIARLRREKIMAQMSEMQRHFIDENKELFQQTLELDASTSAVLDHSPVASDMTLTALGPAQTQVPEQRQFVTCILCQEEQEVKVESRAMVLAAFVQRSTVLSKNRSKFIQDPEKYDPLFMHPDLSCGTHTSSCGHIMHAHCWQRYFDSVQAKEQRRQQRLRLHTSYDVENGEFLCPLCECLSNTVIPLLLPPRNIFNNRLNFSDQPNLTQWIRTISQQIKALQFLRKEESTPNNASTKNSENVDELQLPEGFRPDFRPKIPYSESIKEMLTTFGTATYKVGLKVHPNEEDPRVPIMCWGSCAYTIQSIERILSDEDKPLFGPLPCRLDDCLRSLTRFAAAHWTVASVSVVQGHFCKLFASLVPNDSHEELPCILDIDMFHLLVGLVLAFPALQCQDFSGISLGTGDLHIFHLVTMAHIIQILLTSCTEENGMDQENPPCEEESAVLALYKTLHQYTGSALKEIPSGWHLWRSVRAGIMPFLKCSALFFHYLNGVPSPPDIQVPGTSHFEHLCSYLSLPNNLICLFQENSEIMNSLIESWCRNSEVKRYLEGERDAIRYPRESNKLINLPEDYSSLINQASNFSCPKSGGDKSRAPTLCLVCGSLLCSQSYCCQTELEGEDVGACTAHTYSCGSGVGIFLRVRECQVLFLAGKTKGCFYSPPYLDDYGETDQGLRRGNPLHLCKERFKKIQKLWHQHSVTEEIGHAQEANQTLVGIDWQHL
Sequence of UniProt O75865 (O75865 whole entry): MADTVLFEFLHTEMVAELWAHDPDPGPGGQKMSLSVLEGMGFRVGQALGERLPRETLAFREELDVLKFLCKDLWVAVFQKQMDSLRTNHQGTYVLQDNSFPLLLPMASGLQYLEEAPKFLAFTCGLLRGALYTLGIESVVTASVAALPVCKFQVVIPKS
Sequence of UniProt P60604 (P60604 whole entry): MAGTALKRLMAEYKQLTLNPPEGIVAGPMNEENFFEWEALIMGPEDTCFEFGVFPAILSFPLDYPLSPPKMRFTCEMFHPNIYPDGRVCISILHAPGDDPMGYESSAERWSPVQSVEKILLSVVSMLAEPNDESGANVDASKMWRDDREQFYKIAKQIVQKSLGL
Sequence of UniProt Q99614 (Q99614 whole entry, looked up): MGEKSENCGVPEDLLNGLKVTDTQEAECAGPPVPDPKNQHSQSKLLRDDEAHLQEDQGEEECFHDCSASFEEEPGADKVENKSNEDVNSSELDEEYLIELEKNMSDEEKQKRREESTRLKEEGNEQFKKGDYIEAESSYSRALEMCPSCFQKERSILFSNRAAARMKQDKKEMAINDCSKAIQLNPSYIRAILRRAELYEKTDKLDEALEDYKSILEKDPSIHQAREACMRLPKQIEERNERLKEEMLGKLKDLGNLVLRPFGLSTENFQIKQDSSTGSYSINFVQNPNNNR

Target	probe-labelled cysteine peptide fold change
USP8_P40818_809_NCYQDDINR (UniProt P40818)	-0.199
TRIM33_Q9UPN9_276_KKEDVSESVGASGQRPVFCPVHK (UniProt Q9UPN9)	-0.0301
USP15_Q9Y4E8_633+634_ISTETEETEGSLHCCK (UniProt Q9Y4E8)	-0.567
USP34_Q70CQ2_3118_SNIRPPRPELNMCLLPTMVETSK (UniProt Q70CQ2)	0.146
TTC1_Q99614_178_EMAINDCSK (UniProt Q99614)	0.303
UBE2L6_O14933_86+98_IYHPNVDENGQICLPIISSENWKPCTK (UniProt O14933)	-0.606
TUBA4A_P68366_4_MRECISVHVGQAGVQMGNACWELYCLEHGIQPDGQMPSDK (UniProt P68366)	-0.0787
TRPM2_O94759_72_ECVYFVESSK (UniProt O94759)	-0.0415
UQCRC2_P22695_192_NALANPLYCPDYR (UniProt P22695)	0.015
TXN2_Q99757_90+93_VVNSETPVVVDFHAQWCGPCK (UniProt Q99757)	-1.92
UBA3_Q8TBC4_28_MAVDGGCGDTGDWEGR (UniProt Q8TBC4)	-0.245
VAV3_Q9UKW4_187_CPENDIR (UniProt Q9UKW4)	-0.136
USP22_Q9UPT9_171_KITSNCTIGLR (UniProt Q9UPT9)	-0.315
UCK2_Q9BZX2_197_PAFEEFCLPTK (UniProt Q9BZX2)	-0.0609
UBA6_A0AVT1_156_YQCVVLTEMK	0.126
UNC45A_Q9H3U1_503_ALVGLCK (UniProt Q9H3U1)	0.0377
USP40_Q9NVE5_50_NQGGTCYLNSLLQTLHFTPEFR (UniProt Q9NVE5)	-0.592
UBR2_Q8IWV8_1717_GNPLHLCK (UniProt Q8IWV8)	-0.263
VPS41_P49754_638_DSTHCPLEK (UniProt P49754)	-0.172

Target	probe-labelled cysteine peptide fold change
TRAPPC6A_O75865_124_FLAFTCGLLR (UniProt O75865)	0.203
TRMT2A_Q8IZ69_270_GGTCAVAAPFDTVHIPEATK (UniProt Q8IZ69)	-0.0935
UBAP2_Q5T6F2_71_NQDECIVALHDCNGDVNK (UniProt Q5T6F2)	0.0613
VARS2_Q5ST30_549_QLWWGHQIPAYLVVEDHAQGEEDCWVVGR (UniProt Q5ST30)	0.149
TXN2_Q99757_93_VVNSETPVVVDFHAQWCGPCK (UniProt Q99757)	-1.34
VAPA_Q9P0L0_179_KLMEECK (UniProt Q9P0L0)	-0.0535
UBE2G2_P60604_75_FTCEMFHPNIYPDGR (UniProt P60604)	-0.0589
TTLL12_Q14166_361_PGVLLNQFPCENLLTVK (UniProt Q14166)	-0.00778
UBA7_P41226_829_CQNYGIPPVNR (UniProt P41226)	-0.03
UHRF2_Q96PU4_42_VWALFDVRPECQR (UniProt Q96PU4)	-0.064
TRNAU1AP_Q9NX07_157_ALTECQGAVGLGSKPVR (UniProt Q9NX07)	-0.212
TUBA3C_P0DPH7_4+20+25_MRECISIHVGQAGVQIGNACWELYCLEHGIQPDGQMPSDK<|>TUBA3D_P68363_4+20+25_MRECISIHVGQAGVQIGNACWELYCLEHGIQPDGQMPSDK<|>TUBA1B_Q6PEY2_4+20+25_MRECISIHVGQAGVQIGNACWELYCLEHGIQPDGQMPSDK<|>TUBA3E_Q9BQE3_4+20+25_MRECISIHVGQAGVQIGNACWELYCLEHGIQPDGQMPSDK (UniProt Q9BQE3+Q6PEY2+P68363+P0DPH7)	0.318
TXNDC9_O14530_94_ESENVVCHFYR (UniProt O14530)	-0.0612
UBE2O_Q9C0C9_375_NCAQGEGSMAK (UniProt Q9C0C9)	-0.0634
TRNT1_Q96Q11_373_YQGEHCLLK (UniProt Q96Q11)	-0.39
TRIM59_Q8IWR1_10+13_MHNFEEELTCPICYSIFEDPR<|>IFT80_Q9P2H3-3_10+13_MHNFEEELTCPICYSIFEDPR (UniProt Q9P2H3+Q8IWR1)	-0.194
UHRF1BP1L_A0JNW5_398_NGWANELLHEFECNVEMLK (UniProt A0JNW5)	-0.0203
TRAP1_Q12931_527_KDTEVLFCFEQFDELTLLHLR (UniProt Q12931)	0.143
VCPIP1_Q96JH7_207+219_SQECLIPVHVDGDGHCLVHAVSR (UniProt Q96JH7)	-1.2
